Here are results for 13 compounds from paper PMC6792352, “Limited Chemical Structural Diversity Found to Modulate Thyroid Hormone Receptor in the Tox21 Chemical Library” (Environmental Health Perspectives, 2019).

Counter-ions that a name gives are not always drawn. Bounds are passed on as bounds.

The assay concerns thyroid hormone receptor (endogenous TRα and TRβ). On the set-up: species or system GH3-TRE-Luc (rat pituitary); GH3-TRE-Luc luciferase reporter, antagonist mode against 1 nM T3, loss of signal, qHTS. Particulars: read-out: Average AC50 (uM) GH3-TRE-Antag; 24 h; antagonist.
In the case of `O=c1oc2ccccc2c(O)c1C(CC(O)c1ccc(-c2ccc(Br)cc2)cc1)c1ccccc1` (stereo not shown) [Bromadiolone], the AC50 amounted to 44.3 µM. The result for `COc1cc(C[C@H](C)N)c(OC)cc1C` [(S)-(+)-2,5-Dimethoxy-4-methylamphetamine hydrochloride] reads 49.7 µM; that for `C[C@]12CC[C@H]3[C@@H](CCC4=CC(=O)CC[C@@H]43)[C@@H]1CC[C@@H]2O` [Nandrolone], 32.5 µM. In the case of `O=C1Nc2ccc(Cl)cc2C(c2ccccc2Cl)=NC1O` (stereo not shown) [Lorazepam], the AC50 is over 50 µM. The result for `CCCCCCCCC(=O)NCc1ccc(O)c(OC)c1` [Nonivamide] reads over 50 µM; that for `CC[C@]1(O)CC[C@H]2[C@@H]3CCC4=CCCC[C@@H]4[C@H]3CC[C@@]21C` [Ethylestrenol], 7.8 µM. Regarding `O=C1CN=C(c2ccccc2)c2cc(Cl)ccc2N1` [Desmethyldiazepam], the AC50 was found to be 22.9 µM. With `Cc1nnc2n1-c1ccc(Cl)cc1C(c1ccccc1)=NC2` [Alprazolam] the figure was 41.3 µM. Consider `CSCCCN=C=S` [3-(Methylthio)propyl isothiocyanate], for which the AC50 is over 90 µM.

Turning to `Cc1cc2c3c(c1)C(c1ccccc1)=N[C@@H](NC(=O)c1ccncc1)C(=O)N3CC2` [CI-1018], the AC50 was 27.4 µM.

On to `CN(C)CCc1c[nH]c2cccc(O)c12` [Psilocin], for which the AC50 stood at 91 µM. With `CN1C(=S)CN=C(c2ccccc2)c2cc(Cl)ccc21` [Sulazepam] the figure was 43.6 µM; with `Nc1c(Cl)cc([N+](=O)[O-])cc1Cl` [Dicloran], 91.8 µM.
